# Results as given in PubChem BioAssay AID1745853 (National Center for Advancing Translational Sciences (NCATS), 2022).
# Screen size: about 25,000 compounds; about 970 (3.9%) were called active. Not shown: some 8% with an inconclusive outcome. How the calls were made is not given here. What follows is part of a selection rich in actives, with near analogues and random picks from the rest.
# What was measured:
# Test in all cases: Primary Screen for Target Class Profiling of Small Molecule Inhibitors of Methyltransferases
# [1] = molecular target: Catechol O-methyltransferase (Homo sapiens) (UniProt P21964); conditions: purified enzyme, MTase-Glo SAH luminescence; activity change, negative = inhibition: at 40 µM, stronger effect = lower value; outcome: 40 uM
# Catechol O-methyltransferase (Homo sapiens), sequence (P21964 whole entry, looked up): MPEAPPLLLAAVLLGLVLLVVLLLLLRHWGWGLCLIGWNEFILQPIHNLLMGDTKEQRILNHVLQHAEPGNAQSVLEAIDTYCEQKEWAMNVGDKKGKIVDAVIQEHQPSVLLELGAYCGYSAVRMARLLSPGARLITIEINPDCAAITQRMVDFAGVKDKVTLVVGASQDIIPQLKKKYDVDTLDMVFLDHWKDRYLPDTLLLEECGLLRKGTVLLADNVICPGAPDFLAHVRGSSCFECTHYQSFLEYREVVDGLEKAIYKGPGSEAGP
# Summary of the method: (§1)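 Each enzyme was reacted with SAM and its substrate, with compounds tested once at 40 uM; SAH formed was read by MTase-Glo luminescence.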
# [2] = molecular target: Glycine N-methyltransferase (Homo sapiens) (UniProt Q14749); conditions: purified enzyme, MTase-Glo SAH luminescence; measured here: GNMT inhibition; at 40 µM; stronger effect = lower value
# Glycine N-methyltransferase (Homo sapiens), sequence (Q14749 whole entry, looked up): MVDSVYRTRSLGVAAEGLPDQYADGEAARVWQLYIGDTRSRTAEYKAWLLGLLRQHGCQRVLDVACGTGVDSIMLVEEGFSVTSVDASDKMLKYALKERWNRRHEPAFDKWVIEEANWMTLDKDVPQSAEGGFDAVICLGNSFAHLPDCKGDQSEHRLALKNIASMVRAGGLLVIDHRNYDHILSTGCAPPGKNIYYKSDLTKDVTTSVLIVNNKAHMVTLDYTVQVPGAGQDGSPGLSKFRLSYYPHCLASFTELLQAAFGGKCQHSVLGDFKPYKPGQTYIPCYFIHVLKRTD
# Summary of the method: as §1
# [3] = molecular target: Guanidinoacetate N-methyltransferase (Homo sapiens) (UniProt Q14353); conditions: purified enzyme, MTase-Glo SAH luminescence; measured here: GAMT inhibition; at 40 µM; stronger effect = lower value
# Summary of the method: as §1
# [4] = molecular target: Histamine N-methyltransferase (Homo sapiens) (UniProt P50135); conditions: purified enzyme, MTase-Glo SAH luminescence; measured here: HNMT inhibition; at 40 µM; stronger effect = lower value
# Histamine N-methyltransferase (Homo sapiens), sequence (P50135 whole entry, looked up): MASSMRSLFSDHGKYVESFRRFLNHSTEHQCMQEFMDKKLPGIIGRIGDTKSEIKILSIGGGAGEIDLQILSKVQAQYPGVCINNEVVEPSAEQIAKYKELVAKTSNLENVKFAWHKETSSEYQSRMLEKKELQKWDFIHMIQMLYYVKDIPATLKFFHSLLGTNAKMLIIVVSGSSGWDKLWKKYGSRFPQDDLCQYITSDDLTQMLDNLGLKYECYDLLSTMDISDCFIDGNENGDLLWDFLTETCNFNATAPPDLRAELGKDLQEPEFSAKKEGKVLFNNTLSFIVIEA
# Summary of the method: as §1
# [5] = molecular target: Nicotinamide N-methyltransferase (Homo sapiens) (UniProt P40261); conditions: purified enzyme, MTase-Glo SAH luminescence; measured here: NNMT inhibition; at 40 µM; stronger effect = lower value
# Nicotinamide N-methyltransferase (Homo sapiens), sequence (P40261 whole entry, looked up): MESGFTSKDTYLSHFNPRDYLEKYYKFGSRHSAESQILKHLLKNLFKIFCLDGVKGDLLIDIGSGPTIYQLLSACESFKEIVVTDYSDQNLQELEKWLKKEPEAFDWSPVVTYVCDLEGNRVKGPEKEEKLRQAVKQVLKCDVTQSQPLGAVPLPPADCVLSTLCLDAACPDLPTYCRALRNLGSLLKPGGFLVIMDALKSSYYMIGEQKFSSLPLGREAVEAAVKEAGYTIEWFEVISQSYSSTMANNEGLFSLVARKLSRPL
# Summary of the method: as §1
# [6] = molecular target: Phenylethanolamine N-methyltransferase (Homo sapiens) (UniProt P11086); conditions: purified enzyme, MTase-Glo SAH luminescence; measured here: PNMT inhibition; at 40 µM; stronger effect = lower value
# Phenylethanolamine N-methyltransferase (Homo sapiens), sequence (P11086 whole entry, looked up): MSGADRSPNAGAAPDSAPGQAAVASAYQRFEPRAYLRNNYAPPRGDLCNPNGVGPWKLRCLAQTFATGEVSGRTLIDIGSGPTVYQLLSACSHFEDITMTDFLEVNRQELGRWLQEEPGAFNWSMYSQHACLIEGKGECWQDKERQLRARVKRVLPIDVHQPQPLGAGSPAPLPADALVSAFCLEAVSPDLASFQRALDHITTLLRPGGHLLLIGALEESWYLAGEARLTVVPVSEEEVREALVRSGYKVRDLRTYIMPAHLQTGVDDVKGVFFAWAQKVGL
# Summary of the method: as §1
# On the % scale 0 is the no-effect control and ±100 the full control effect.
Compound,"activity change, negative = inhibition [1]","activity change, negative = inhibition [2]","activity change, negative = inhibition [3]","activity change, negative = inhibition [4]","activity change, negative = inhibition [5]","activity change, negative = inhibition [6]"
COc1ccc(C(=O)N2CCC3(CC2)CCC(O)(CN(C)C)CC3)cc1OC,2.82% (inactive),-0.206%,-1.89%,-18.9%,-5.54%,-1.06%
Cc1nonc1OCCn1ccnc1-c1cn(C2CCNCC2)nn1,0.411% (inactive),-2.5%,-0.534%,-2.48%,-2.16%,-1.03%
CC(=O)c1cnc2ccc(-c3cc(Cl)c(O)c(Cl)c3)nc2c1NC1CCC(CN(C)C)CC1 (configuration not stated),2.27% (active),-9.49%,1.31%,-75.4%,-14.2%,0.349%
C[C@@H]1C[C@H]2O[C@@]3(O[C@@H]2C(C)(C)O)C(O)[C@@]2(C)C4CCC5C(C)(C)[C@@H](O[C@H]6OC[C@H](O)[C@@H](O)[C@@H]6O)CC[C@@]56C[C@@]46CC[C@]2(C)C13 (some centres not stated),-3.8% (inactive),0%,-1.51%,-4.39%,-13.7%,-0.709%
COC(=O)[C@]12C(=O)C(C)=C(O)[C@@]1(C)C(C)=CC1[C@@]34CC[C@@H](OC(C)=O)C(C)(C)C3[C@H](C[C@]12C)OC4=O (some centres not stated),5.51% (inactive),0%,3.85%,9.8%,-6.73%,3.04%
Cc1cc2c(cc1S(=O)(=O)NCc1ccc3c(c1)OCO3)n(C)c(=O)n2C,13.6% (inactive),12.8%,1.49%,9.41%,2.71%,6.83%
O=c1c2ccccc2n2c(=O)n(Cc3cccc(F)c3)nc2n1CCc1ccccc1,-1.7% (inactive),-7.42%,-7.2%,8.21%,-7.17%,-9.52%
COc1cc2ncnc(Nc3cccc(Cl)c3F)c2cc1OC(=O)N1CCN(C)C[C@H]1C,-20.9% (inactive),-14.7%,0.224%,-20.1%,-5.9%,-15.1%
O=C(/C=C/c1ccc(CN(CCO)CCc2c[nH]c3ccccc23)cc1)NO,19.6% (active),-17.2%,–,-68.8%,-31%,12.3%
COc1cc(NC(=O)CSc2nnc3n(CC(C)C)c(=O)c4ccccc4n23)cc(OC)c1,1.19% (inactive),0.652%,4.16%,4.88%,0.518%,1.8%
COC[C@H]1NC(=O)CC[C@H]1C(=O)N1CCN(c2cccc(C)c2)CC1,-9.6% (inactive),-5.9%,-7.51%,-3.65%,-13.6%,-21.5%
CC(C)NC(=O)c1ccccc1OCC1CCCN(Cc2cccnc2)C1 (configuration not stated),-0.392% (inactive),-1.68%,-10.2%,-2.4%,-8.48%,-0.898%
O=C(Nc1ccc2ncnc(N3CCCCC3)c2c1)C1CCCCC1,-91.5% (active),-90.3%,-88.7%,-91.6%,-92.3%,-90.6%
CCOC(=O)CC1(NC(=O)N2CCn3cccc3C2Cc2ccccc2)CCCCC1 (configuration not stated),-25% (inactive),-7.26%,-5.73%,-9.85%,-17.7%,-40.7%
COc1ccc(-c2nc3ccncc3[nH]2)cc1,-149% (active),-99.2%,-103%,-91.6%,-110%,-145%
O=S(=O)(c1ccc2[nH]c3c(c2c1)CCCC3)N1CCN(Cc2ccccc2)CC1,4.94% (inactive),5.6%,0%,5.93%,5.54%,4.34%
CCCS(=O)(=O)NCC1Cn2cccc2C(=O)N1CCOC (configuration not stated),2.41% (inactive),0.792%,-0.491%,0.026%,-3.41%,0.672%

Compound,"activity change, negative = inhibition [1]","activity change, negative = inhibition [2]","activity change, negative = inhibition [3]","activity change, negative = inhibition [4]","activity change, negative = inhibition [5]","activity change, negative = inhibition [6]"
COc1ccccc1CN[C@H]1[C@H](O)[C@@H](N2CCN(c3ccccc3OC)CC2)[C@@H]2OC[C@H]1O2,1.34% (inactive),-1.49%,-8.26%,2.36%,-0.669%,2.62%
Cc1ccc(Cn2c(=O)c3ccc(C(=O)NC(C)C)cc3n3c(=O)n(Cc4cccc(F)c4)nc23)cc1,6.38% (inactive),4.35%,1.49%,7.79%,5.05%,6.91%
COc1ccc(NC(=O)c2ccc(-c3ccc(C(N)=O)cc3C)cc2)cc1N1CCN(C)CC1,0.282% (inactive),-7.07%,2.94%,-26%,-29.8%,-2.08%
CCc1ccc(S(=O)(=O)c2nnn3c2nc(N2CCCCC2)c2ccccc23)cc1,3.62% (inactive),0.777%,0%,6.93%,-3.24%,-1.25%
CC(C)(C)c1ccc(S(=O)(=O)NCc2ccc(C(=O)Nc3cccnc3)cc2)cc1,-2.26% (inactive),-3.93%,-2.21%,-1.56%,-14.6%,-7.18%
O=C(c1coc(CN2CCN(C/C=C/c3ccccc3)CC2)n1)N1CCC[C@H]1CO,1.4% (inactive),-0.744%,2.52%,0.892%,-2.33%,15.6%
O=C(C1CCCC1)N1CCCC(c2noc(COc3ccccc3)n2)C1 (configuration not stated),-7.8% (inactive),-8.83%,-9.57%,-5.83%,-18.3%,-10.2%
Cc1cc(C)c(S(=O)(=O)NCCc2nc(-c3ccc(Cl)cc3)n[nH]2)cc1C,-7.11% (inactive),0.532%,3.01%,-1.1%,-4.42%,-1.52%
CC(F)(F)CN1CCOc2c(nn(-c3ccccc3Cl)c2-c2ccc(Cl)cc2)C1=O,-4.89% (active),-72.3%,-2.43%,-6.67%,-49.1%,-14.4%
CC1CCCC(NC(=O)C2(C)Cn3c(cc4sccc43)C(=O)N2c2ccc(Cl)cc2)C1C (configuration not stated),-1.19% (inactive),-1.5%,2.58%,-0.753%,2.89%,-5.61%
COc1ccc2cc3n(c2c1)CC(C)(C(=O)NC1CCCC1)N(CCc1ccc(SC)cc1)C3=O (configuration not stated),-1.16% (inactive),0.148%,0%,3.11%,-0.661%,-4.18%
CCOC(=O)c1cc2n(n1)CC(C)(C(=O)NCc1ccc(F)cc1)N(Cc1ccccc1OC)C2=O (configuration not stated),-3.88% (inactive),-3.75%,3.18%,0.898%,-7.43%,-5.73%
CCCN1C(=O)c2c(C(=O)NCc3ccc(OC(C)C)cc3)ncn2CC1(C)C(=O)NCc1ccccc1 (configuration not stated),7.93% (inactive),0.786%,0%,10.9%,0.527%,8.93%
O=C1N2CCCC2CN1C1CCN(Cc2ccsc2)CC1 (configuration not stated),3.52% (inactive),-1.71%,0.192%,0.939%,-3.94%,6.61%
CCCCNC(=O)CCc1nnc2n(CC(C)C)c(=O)c3ccccc3n12,3.12% (inactive),-1.98%,4.49%,5.26%,4.71%,-0.917%
COCC(=O)Nc1ncncc1-c1noc([C@@H]2CCCN2Cc2cc(OC)c(OC)c(OC)c2)n1,-16.9% (inactive),-9.35%,-8.08%,-8.93%,-16.4%,-12.8%
